About 83,000 compounds went through this panel and 20% of them were active in at least one assay; those are over-represented in the sample as a whole.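 Single-concentration screen, 48 h exposure, 96-well plates. Endpoint: percent growth. Below 10 = active.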 Values without a mark were called inactive. Calls of active or inactive are those of the source.
What was measured:
Experiment in all cases: NCI-60 one-dose screen, 48 h (100 = growth as untreated, 0 = no growth, -100 = all killed)
Conditions in all cases: 10 µM unless noted
[1] = tested on: NCI-H23 lung
[2] = tested on: NCI-H226 lung
[3] = tested on: NCI-H322M lung
[4] = tested on: HOP-62 NSCLC
[5] = tested on: NCI-H460 lung
[6] = tested on: HOP-92 NSCLC
[7] = tested on: NCI-H522 lung
[8] = tested on: A549/ATCC NSCLC
[9] = tested on: 786-0 renal
[10] = tested on: COLO 205 colon
[11] = tested on: DU-145 prostate
[12] = tested on: K-562 leukemia
[13] = tested on: MALME-3M melanoma
[14] = tested on: MDA-MB-231 breast
[15] = tested on: RXF 393 renal
[16] = tested on: SF-268 CNS
[17] = tested on: SF-295 CNS
[18] = tested on: SF-539 CNS
[19] = tested on: UACC-257 melanoma
[20] = tested on: M14 melanoma

Row | Compound | growth [1] | growth [2] | growth [3] | growth [4] | growth [5] | growth [6] | growth [7] | growth [8] | growth [9] | growth [10] | growth [11] | growth [12] | growth [13] | growth [14] | growth [15] | growth [16] | growth [17] | growth [18] | growth [19] | growth [20] [%]
1 | COc1cc(NN=C(c2ccc(O)cc2)c2ccc(O)cc2)c([N+](=O)[O-])cc1[N+](=O)[O-] | 5.6% (active) | 110% | 94.3% | -1.66% (active) | 1.73% (active) | 70.2% | -49.9% (active) | -5.34% (active) | -29.5% (active) | 12.7% | 90.5% | 109% | 120% | 91.9% | -34.4% (active) | 72.3% | 112% | 5.64% (active) | -14.4% (active) | –
2 | COc1cc(/C=C/C(=O)/C=C/c2ccc(-n3ccnc3)cc2)ccc1O | 60.6% | 77.9% | 94.8% | 97.9% | 76.4% | 85.2% | 89.5% | 69.3% | 107% | 52.4% | 54.4% | 7.93% (active) | 79.3% | 63.7% | 26.8% | 54.8% | 75.2% | -0.198% (active) | 84.7% | 104
3 | OC(c1ccc(Cl)cc1)(c1ccc(Cl)cc1)C(O)(c1ccc(Cl)cc1)c1ccc(Cl)cc1 | 53.1% | 54.6% | 46.4% | 65.1% | 26.6% | 24.7% | 41.6% | 44.9% | 31.9% | 45% | 61.3% | 32.4% | 70.9% | 39.8% | 16.2% | 38.9% | -2.57% (active) | 87.2% | 64.7% | –
4 | O=C(NCc1ccc(Cn2c(=O)sn(-c3ccccc3)c2=O)cc1)OCc1ccc2c(Br)cc(Br)c(O)c2n1 | -47.2% (active) | -25.8% (active) | 43.1% | -48.4% (active) | -21% (active) | -58.7% (active) | -47.1% (active) | -52.3% (active) | -78.7% (active) | -75.6% (active) | -89.6% (active) | 5.05% (active) | -76.7% (active) | -53.4% (active) | -90.9% (active) | -59.9% (active) | 9.81% (active) | -93.6% (active) | -17.2% (active) | –
5 | CCOC(=O)c1ccc2nc(-c3c(C)nn(-c4ccccc4)c3N3CCOCC3)[nH]c2c1 | 95.2% | 73.3% | 102% | 85.6% | 97% | 79.8% | 87.2% | 94.5% | 104% | 114% | 105% | 91.2% | 98.7% | 69.9% | 92.1% | 94.3% | 96.2% | 95.8% | 106% | –
6 | COc1ccc(-c2nc3ccccn3c2/C=C/C(=O)c2cc(OC)c(OC)c(OC)c2)cc1OC | 16.3% | 23.3% | 51.3% | 28.5% | 0.623% (active) | -22.5% (active) | -5.63% (active) | 20.7% | 24.7% | 17.9% | 12.7% | 14.6% | 45.9% | 21.4% | 27.8% | 26.2% | 4.4% (active) | -25.1% (active) | 52.8% | –
7 | C=C(C)[C@@H]1CC[C@]2(COC(=O)c3ccccc3C(=O)O)CC[C@]3(C)[C@H](CC[C@@H]4[C@@]5(C)CC[C@H](OC(=O)c6ccccc6C(=O)O)C(C)(C)[C@@H]5CC[C@]43C)[C@@H]12 | 6.7% [100 µM] (active) | 25.9% [100 µM] | 30.7% [100 µM] | 3.17% [100 µM] (active) | 19.7% [100 µM] | -22.3% [100 µM] (active) | 46.8% [100 µM] | 51.3% [100 µM] | 1.64% [100 µM] (active) | 99.3% [100 µM] | 29.7% [100 µM] | 44.7% [100 µM] | 30.7% [100 µM] | -26.2% [100 µM] (active) | -21.9% [100 µM] (active) | 18% [100 µM] | 10.2% [100 µM] | 10.6% [100 µM] | 92.9% [100 µM] | –
8 | COc1ccc(C(=O)CCC(=O)O)cc1 | 89.4% | 93.3% | 97.3% | 104% | 101% | 105% | 102% | 93.2% | 103% | 101% | 99.7% | 49.1% | 87% | 80.4% | 109% | 95.6% | 95% | 98.7% | 80.2% | –
9 | CCN(CC)CCCNCc1cc(-c2ccccc2)nc2ccccc12 | 36% | 86.5% | 102% | 44.2% | 105% | 49.5% | 74.7% | 87.9% | 76.1% | 117% | 16.6% | 24.3% | 50.7% | 31.3% | 77.8% | 39.8% | 70.2% | 32.7% | 80% | –
10 | CCOc1ccc(/C=C(\C#N)c2cc3ccccc3[nH]2)cc1 | 78.6% | 90% | 87.1% | 54.7% | 36.2% | 87.4% | 32.8% | 38% | 89.5% | 49.4% | 81% | 15.3% | 60% | 71.9% | 58.6% | 84.2% | 58.3% | 68.3% | 79.2% | –
11 | CCCCCCCCCCCCNC(=S)N/N=C/c1ccccc1O | 60.9% | 69.2% | 83.5% | 74% | 49.6% | 84.2% | 78.1% | 95.6% | 89.5% | 33.1% | 68.1% | 61.2% | 98.9% | 78.8% | 107% | 65.5% | 70.7% | 85.4% | 98.2% | –
12 | CCn1cc(-c2ccnc(NCCNS(=O)(=O)c3ccc(Br)cc3)c2)c(-c2cccc(OC)c2)n1 | -96.1% (active) | 72.9% | 85.3% | 81.4% | 78.4% | 51.1% | 56.7% | 62.4% | 71.3% | 93.5% | 84.7% | 42.1% | 70.9% | 80.8% | 99.8% | 71.5% | 95.4% | 78.3% | 89.8% | –
13 | O=C1NC(=O)C(Cc2ccccc2)(Cc2ccccc2)N1 | 101% | 90.4% | 106% | 84.9% | 104% | 87.5% | 97.5% | 102% | 90.9% | 107% | 111% | 108% | 109% | 98.4% | 117% | 95.1% | 94.2% | 102% | 105% | –
14 | COCCCNc1nc(NC(=O)c2cc(OC)cc(OC)c2)cc(-c2cccnc2)n1 | 98.6% | 96.5% | 92.8% | 91.3% | 95.2% | 52.6% | 76.5% | 91.2% | 83.3% | 109% | 101% | 86.1% | 112% | 69.1% | 97.7% | 100% | 100% | 88.9% | 106% | –
15 | O=C(CCCSc1nc(-c2ccccc2)cc(-c2ccccc2)n1)NO | -2.58% (active) | -6.97% (active) | 12.6% | -8.18% (active) | 6.46% (active) | -3.2% (active) | -9.12% (active) | -1.91% (active) | 7.15% (active) | -14% (active) | 13.3% | 6.51% (active) | 7.62% (active) | 19.8% | -21.7% (active) | 0.164% (active) | 4.39% (active) | 6.64% (active) | -2.82% (active) | –

Reference: PubChem BioAssay (NCI)
